Screening results: PubChem, several laboratories
In the library only some 32% were active in any assay of this set; here they are far more common.
CYP2C9 inh – human CYP2C9 inhibition; P11712; CYP2C9 Supersomes, luciferin-H conversion, luminescence; inhibition, % at 5 µM; hit rate 20% among 96,000; AID 777;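 active = blocking of liver enzyme CYP2C9 beyond about 50% at 5 µM, limit read from the data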
PostGolgi ctrl – inhibits growth of the yeast control strain. efflux-deficient yeast background strain, growth absorbance A615, 16 h. inhibition, % at 10 µM. hit rate 5% among 98,000
PostGolgi yeast – growth inhibition of a yeast mutant, post-Golgi transport screen; post-Golgi transport phenotypic cell assay; hit rate 0.9% among 98,000; inhibition, % at 10 µM;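 note: yeast cells grown in 1536-well plates; yeast grown about 18 h at 30C before absorbance read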
CYP2C19 act – cytochrome P450 2C19 (human) activation; 96,000 tested, under 10 active; AID 1025; activation factor at 5 µM; P33261; recombinant CYP2C19, luciferin-H EGE luminescence; active compounds read high; 0 = fully inhibited enzyme, 1 = untreated enzyme;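 active = activation factor of at least 2 at 5 µM in the primary screen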;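 note: 0 = wells with 2.5 mM tranylcypromine and 1 = vehicle-only wells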
Target sequence (P33261 whole entry, looked up): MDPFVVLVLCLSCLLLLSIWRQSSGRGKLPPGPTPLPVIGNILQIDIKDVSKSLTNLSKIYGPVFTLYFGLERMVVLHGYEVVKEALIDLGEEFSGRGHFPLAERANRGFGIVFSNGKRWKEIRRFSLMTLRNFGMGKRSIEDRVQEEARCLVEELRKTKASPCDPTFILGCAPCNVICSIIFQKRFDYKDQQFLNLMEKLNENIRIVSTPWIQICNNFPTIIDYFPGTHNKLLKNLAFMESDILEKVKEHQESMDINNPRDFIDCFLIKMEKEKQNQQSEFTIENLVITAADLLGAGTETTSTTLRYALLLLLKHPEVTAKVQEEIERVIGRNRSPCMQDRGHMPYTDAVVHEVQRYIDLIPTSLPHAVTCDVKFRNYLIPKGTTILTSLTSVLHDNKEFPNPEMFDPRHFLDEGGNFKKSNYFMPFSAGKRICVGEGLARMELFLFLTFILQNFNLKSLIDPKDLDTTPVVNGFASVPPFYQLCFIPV
CYP2C9 activ – CYP2C9 (human) activation; P11712; recombinant CYP2C9, luciferin-H conversion, luminescence; active compounds read high; factor 1 = untreated enzyme, 0 = blocked; activation factor at 5 µM; hit rate 1.4% among 96,000; AID 1024;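 active = activation factor of 2 or more for CYP2C9 at a 5 µM dose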;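 note: 0 = sulfaphenazole-blocked wells and 1 = vehicle-only wells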
CYP2C19 inhib – blocks human cytochrome P450 2C19; CYP2C19 Supersomes, luciferin-H EGE luminescence, 30 min; inhibition, % at 5 µM; hit rate 21% among 96,000; AID 778;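 active = CYP2C19 inhibition above a set limit at 5 µM in the primary screen, cut at about 50% in these data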;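 note: plate controls were negative control wells for no effect and 2.5 mM tranylcypromine positive control for full effect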
* marks the source's active call; other numbers are inactive results. Cut-off read from the data, not from the text of the source, unless noted: active = inhibition above about 30%; inactive = the rest.

How did O=C1c2[nH]nc(-c3ccccc3O)c2C(c2ccc(F)cc2)N1CC1CCCO1 (stereo not drawn) do in these assays?
CYP2C9 inh: 15; PostGolgi ctrl: 0; PostGolgi yeast: -3; CYP2C19 act: 0.8; CYP2C9 activ: 0.8; CYP2C19 inhib: 22

Results for CCOC(=O)C1=C(C)OC(N)=C(C#N)C1c1ccsc1 (stereo not drawn) ?
CYP2C9 inh: 21; PostGolgi ctrl: -6; PostGolgi yeast: 13; CYP2C19 act: 0.4; CYP2C9 activ: 0.8; CYP2C19 inhib: 63*

What do the screens show for `CC(NC(=O)c1ccccc1)C(c1cccs1)N1CCOCC1` (stereo not drawn)?
CYP2C9 inh: 45; PostGolgi ctrl: 0; PostGolgi yeast: -6; CYP2C19 act: 0.4; CYP2C9 activ: 0.6; CYP2C19 inhib: 57*

How did CCCn1c(=O)[nH]c(=O)c2c1nc(-c1ccccc1)n2CCN1CCOCC1 do in these assays?
CYP2C9 inh: -11; PostGolgi ctrl: -1; PostGolgi yeast: -17; CYP2C19 act: 1.2; CYP2C9 activ: 1.1; CYP2C19 inhib: -17

Results for O=C(NCC(c1ccc(F)cc1)N1CCOCC1)c1ccc(Br)o1 (stereo not drawn) ?
CYP2C9 inh: 24; PostGolgi ctrl: 4; PostGolgi yeast: 0; CYP2C19 act: 0.4; CYP2C9 activ: 0.8; CYP2C19 inhib: 61*

How did COc1cc(CCN2C(=O)c3cccc4cccc(c34)C2=O)c(S(=O)(=O)NCCCO)cc1OC do in these assays?
CYP2C9 inh: 38; PostGolgi ctrl: 0; PostGolgi yeast: 0; CYP2C19 act: 0.3; CYP2C9 activ: 0.6; CYP2C19 inhib: 66*

What do the screens show for `CC(=O)Nc1ccc(S(=O)(=O)N2CCN(c3cc(C)nc4ccccc34)CC2)cc1`?
CYP2C9 inh: 66*; PostGolgi ctrl: 10; PostGolgi yeast: 12; CYP2C19 act: 0.6; CYP2C9 activ: 0.3; CYP2C19 inhib: 45

How did CC(=O)OC1CC(C)(C)N(OC(=O)c2ccc(N)cc2)C(C)(C)C1 do in these assays?
CYP2C9 inh: 0; PostGolgi ctrl: 4; PostGolgi yeast: -10; CYP2C19 act: 1.1; CYP2C9 activ: 1; CYP2C19 inhib: -12

Results for Cc1ccc(NC(=O)CSc2nnc(-c3ccncc3)n2N)cc1C ?
CYP2C9 inh: 53*; PostGolgi ctrl: 6; PostGolgi yeast: 12; CYP2C19 act: 0.7; CYP2C9 activ: 0.5; CYP2C19 inhib: 29

What do the screens show for `CCCNC(=O)c1ccc2c(c1)ncn2-c1ccccc1OC`?
CYP2C9 inh: -10; PostGolgi ctrl: 5; PostGolgi yeast: 4; CYP2C19 act: 1.2; CYP2C9 activ: 1.1; CYP2C19 inhib: -18

What do the screens show for `COc1cccc(C(=O)CSc2nnc(-c3ccco3)n2CC2CCCO2)c1` (stereo not drawn)?
CYP2C9 inh: 27; PostGolgi ctrl: 6; PostGolgi yeast: -7; CYP2C19 act: 0.3; CYP2C9 activ: 0.7; CYP2C19 inhib: 67*

How did O=C(O)CC(c1cccc2ccccc12)n1cccc1 (stereo not drawn) do in these assays?
CYP2C9 inh: 51*; PostGolgi ctrl: -1; PostGolgi yeast: 0; CYP2C19 act: 0.8; CYP2C9 activ: 0.5; CYP2C19 inhib: 23

How did CCN(CC)P1(=O)OC(c2cc(OC)c(OC)c(OC)c2)=Nc2c1c(C)nn2-c1ccccc1 (stereo not drawn) do in these assays?
CYP2C9 inh: 96*; PostGolgi ctrl: 12; PostGolgi yeast: -3; CYP2C19 act: 0.2; CYP2C9 activ: 0; CYP2C19 inhib: 78*

Results for COc1cc2c(=O)n(CC3CCCO3)c(=O)n(CC(=O)Nc3ccc(F)cc3F)c2cc1OC (stereo not drawn) ?
CYP2C9 inh: 44; PostGolgi ctrl: -1; PostGolgi yeast: -4; CYP2C19 act: 0.9; CYP2C9 activ: 0.6; CYP2C19 inhib: 15

How did Clc1cccc(CNc2nnnn2-c2ccccc2)c1 do in these assays?
CYP2C9 inh: 23; PostGolgi ctrl: 13; PostGolgi yeast: -6; CYP2C19 act: 0.9; CYP2C9 activ: 0.8; CYP2C19 inhib: 12

How did Cc1cc(C)c2c(=O)n(CC(=O)NCCCN3CCOCC3)sc2n1 do in these assays?
CYP2C9 inh: 81*; PostGolgi ctrl: 5; PostGolgi yeast: 2; CYP2C19 act: 0.7; CYP2C9 activ: 0.2; CYP2C19 inhib: 33

Results for O=C(Cc1ccccc1)NC1CCN(S(=O)(=O)c2ccc(C(=O)O)cc2)CC1 ?
CYP2C9 inh: 24; PostGolgi ctrl: 11; PostGolgi yeast: 0; CYP2C19 act: 1; CYP2C9 activ: 0.8; CYP2C19 inhib: 4
